This is an account of results in PubChem BioAssay AID1117361 (Southern Research Institute, 2015).

Structures are written as SMILES. The campaign covered roughly 3,600 compounds. About 900 (25%) were called active. How the calls were made is not given here. These entries were drawn from the full list. Results with a measured potency or affinity are listed apart.

The test has as its target Protein Tat (Human immunodeficiency virus type 1 group M subtype B (isolate HXB2)) (UniProt P04608). The test can be described thus: inhibitors of Tat binding to TAR RNA, dose response, counter-screen for Vif-APOBEC3G degradation inhibitor project, biochemical, fluorescence polarization, FAM-labeled TAR RNA (AID 1117361). The note with it: outcome: dose series up to 100 µM unless noted; series mostly up to 100 µM; inhibition: at the top concentration. In general terms: The purpose of a counterscreen is to sort out artefacts and off-target activity.
What is called inhibition is the change of the read-out against control, counted positive when it falls. As for `CCOc1ccc(OCCOc2cccc(C(F)(F)F)c2)cc1`, the “inhibition” value is 4.05% (inactive).

Take `Cn1c(CN2CCOCC2)nc2cc(NC(=O)c3ccc(F)cc3)ccc21`: the “inhibition” value was 4.77% (inactive).

In the case of `O=C1N=C(N2CCOCC2)SC1=Cc1ccco1`, the “inhibition” value is 6.35% (inactive).

Turning to `C/C(=C1\SC(N2CCOCC2)=NC1=O)c1ccccc1`, the molecule was called inactive.

In the case of `COc1cccc(/C=C2\SC(N)=NC2=O)c1OS(=O)(=O)c1ccccc1`, the molecule was called inactive.

Take `COc1cccc(-c2nc3n(n2)C(c2cccs2)C(C(=O)Nc2cccnc2)=C(C)N3)c1` (stereo not given): the outcome was inactive.

As for `O=C(CCc1ccccc1)NNC(=S)NCCc1ccccc1`, the call was inactive.

For the molecule `Cc1cc(C(C)(C)C)ccc1OCCN(C)C`, the “inhibition” value is 0.68% (inactive).

Take `COCCn1c(Sc2ccc(C)cc2)nc2c1c(=O)[nH]c(=O)n2C`: the outcome was inactive.

With `Nc1nc(Cl)cc(N2CCC(c3cc(-c4ccc(Cl)cc4Cl)n[nH]3)CC2)n1`, the outcome was inactive.

As for `CCOC(=O)N1CCN(S(=O)(=O)c2ccc3c(c2)C(C)C(=O)N3)CC1` (stereo not given), the “inhibition” value is 8.25% (inactive).

With `O=C(Nc1ccc2oc(=O)ccc2c1)c1ccc(-c2ccc(Cl)cc2)o1`, the “inhibition” value is 16.4% (inactive).

Take `COc1cccc(/C=N/n2c(N)c(S(=O)(=O)c3cccs3)c3nc4ccccc4nc32)c1`: the “inhibition” value was 8.11% (inactive).

Turning to `COc1ccc(S(=O)(=O)N2CCN(C(=O)c3cc(-c4ccccc4OC)n[nH]3)CC2)cc1`, the “inhibition” value was 1.67% (inactive).

`CCCN(C(=S)Nc1ccccc1)C1CCS(=O)(=O)C1` (stereo not given): the molecule was classed as inactive.

On to `COc1cccc(C2NC(=O)NC(O)(C(F)(F)F)C2C(=O)c2cccnc2)c1OC` (stereo not given), for which the “inhibition” value was 12.8% (inactive).

As to `CCn1c(COc2ccc3c(c2)OCO3)nnc1SCC(=O)c1ccc(Cl)cc1`, the “inhibition” value is 3.41% (inactive).

Take `Nc1cccc(-c2nc3ccc(N)cc3s2)c1`: the “inhibition” value is 3.38% (inactive).

For the molecule `Cc1[nH]n(-c2nc(-c3ccccc3F)cc(=O)[nH]2)c(=O)c1CCO`, the result was inactive.

Take `NC(=O)C1Cc2ccccc2CN1C(=O)c1nn(Cc2ccccc2)c(=O)c2ccccc12` (stereo not given): the result was inactive.

Consider `COc1ccc(C2Nc3ccccc3C(=O)N2c2ccc(Cl)cc2)cc1Cn1cc([N+](=O)[O-])cn1` (stereo not given), for which the result was inactive.

For the molecule `COc1ccc(/C=N/NC(=O)CN2CCN(Cc3ccccc3)CC2)cc1Br`, the “inhibition” value was 8.25% (inactive).

For the molecule `Cc1ccc(S(=O)(=O)N=Nc2c(O)[nH]c3ccccc23)cc1`, the “inhibition” value is 17.1% (inactive).

`CN(C)c1ccc(/C=N\NC(=O)c2csnn2)cc1`: the “inhibition” value is 2.03% (inactive).

For `CCC(Cc1ccccc1)NC(=O)C1CCN(S(=O)(=O)c2c(C)noc2C)CC1` (stereo not given), the “inhibition” value is 2.73% (inactive).

For `COc1ccc(S(=O)(=O)N2CCC(C(=O)NCc3ccco3)CC2)cc1`, the “inhibition” value is 15.5% (inactive).

On to `COc1ccc(OCCNS(=O)(=O)c2ccccc2)cc1`, for which the molecule was classed as inactive.

Turning to `CN1CCN(c2ccccc2NC(=O)C(Cc2ccccc2)n2cccc2)CC1` (stereo not given), the “inhibition” value was 2.73% (inactive).

For the molecule `COc1cccc(Cn2nnc(C(=O)NCCc3ccc(Cl)cc3)c2N)c1`, the “inhibition” value is 5.41% (inactive).

As to `CCCCNC(=O)c1onc(CSc2cccc(OCC)c2)c1C(=O)O`, the outcome was inactive.
